Assay outcomes deposited in PubChem BioAssay by National Center for Advancing Translational Sciences (NCATS).
Most compounds without a hit are left out; they make up all but 19% or so of the library.
HT1080 IDH1KD tx = kills HT-1080 cells with IDH1 knockdown; HT-1080 IDH1 knockdown viability, ATP luminescence, 48 h; Potency, µM (highest dose often 46.1 µM), usual class: cytotoxic; 360,000 tested, 2% active
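HT-1080-IDH1KD cells (IDH1 knocked down), 750/well in RPMI with 5% FBS, treated with compound 48 h at 37 degrees C. Viability by CellTiter-Glo luminescence, normalised to DMSO and no-cell wells; concentration-response curves classed.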
ELG1 repair inh = ELG1-dependent DNA repair inhibition; HEK293T ELG1-luciferase reporter, luminescence, 16 h; DNA damage induced by 5-fluorouridine; Potency, µM (highest dose often 46.1 µM), actives largely listed as inhibitors; 330,000 tested, 2.3% active; AID 504467; also: nearly all actives have a fitted effect of over 55% in size
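Step one: seed 2,000 cells per well. Step two: pin-transfer compound or DMSO alongside 5-fluorouridine. Step three: incubate 16 hr, 37 °C, 5% CO2. Step four: add ONE-Glo, wait 30 min, read luminescence.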
IL1B secr inh = blocks inflammasome-driven IL-1 beta release; 360,000 tested, 4.7% active; AID 743279; THP-1 LPS/ATP IL-1B secretion, AlphaLISA, 16 h; active compounds read low; activity change, % at 57.5 µM; in the data active = activity change below about -50%; inconclusive = mostly about -30% to -49%
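Secreted IL-1B measured by AlphaLISA bead assay after 16 h compound exposure of THP-1 cells; compounds (final up to 57.5 uM) added 1 h before LPS (250 ng/mL) and ATP (1.25 mM) stimulation; lower signal means less secretion.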
DT40 TDP1 CPT = DT40-hTDP1 cell growth loss with CPT; chicken DT40 Tdp1-/-;hTDP1 cells + 20 nM CPT, ATP luminescence, 48 h; Potency, µM (titrated, usually from 46.2 µM), actives largely listed as inhibitors; 420,000 tested, 12% active; AID 686979; also: nearly all actives have a fitted effect of over 55% in size
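Chicken DT40 Tdp1-/- cells complemented with human TDP1, 400 cells/well, exposed to compounds plus 20 nM camptothecin for at least 48 h at 37 C; viability read as ATP content by CellTiter-Glo luminescence.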
HT1080-NT tox = kills 2HG-producing HT-1080-NT fibrosarcoma cells; HT-1080-NT fibrosarcoma viability, CellTiter-Glo ATP luminescence, 48 h; Potency, µM (series often up to 46.1 µM), most hits filed as cytotoxic; AID 686970; 360,000 tested, 1.6% active;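 also: NT is the 2HG producing partner of a matched IDH1 knockdown line; nearly all actives have a fitted effect of over 55% in size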
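Fibrosarcoma NT cells, 750 per well in 5% FBS RPMI, were exposed to compound for 48 hours. Viability: CellTiter-Glo luminescence.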
DT40 TDP1 no CPT = qHTS for Inhibitors of human tyrosyl-DNA phosphodiesterase 1 (TDP1): qHTS in cells in absence of CPT; DT40 Tdp1-/- hTDP1 cells, no CPT, ATP luminescence, 48 h; Potency, µM (series often up to 46.2 µM), hits mostly inhibitors; 420,000 tested, 15% active; also: nearly all actives have a fitted effect of over 55% in size
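Compound effects on proliferation are scored in DT40 Tdp1-/-;hTDP1 cells in the absence of CPT. ATP levels (CellTiter-Glo luminescence) are recorded after a ≥48 hr, 37 °C incubation.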
Large screens that a line does not name were inactive; ! = not confirmed by another sample. Unless noted, calls follow the shape of the dose curve; as a rule, active = well fitted curve in the direction sought with a large enough effect; inconclusive = small, poorly fitted or top-dose-only effect, or another doubt; inactive = no such curve, though single readings can be large; an effect the other way counts as inactive or inconclusive.

Cc1ccc2nc(-c3ccc(NC(=O)CN(c4ccccc4C)S(C)(=O)=O)cc3)sc2c1	ELG1 repair inh inconclusive, DT40 TDP1 CPT 20.6µM, DT40 TDP1 no CPT 14.6µM
Cc1ccc(CNC(=O)CSc2nc(=O)n3cccc(C)c3n2)cc1	none
COc1ccc(CN2C[C@H](Sc3nc4ccccc4[nH]3)C[C@H]2C(=O)N(C)C)c2ccccc12	none (no result: HT1080 IDH1KD tx, ELG1 repair inh, IL1B secr inh, HT1080-NT tox)
O=C(CC1SC(=O)N(c2ccccc2)C1=O)Nc1ccccc1 (stereo not given)	HT1080 IDH1KD tx inconclusive, DT40 TDP1 CPT 16µM
COc1ccc(S(=O)(=O)N/N=c2\oc3c(OC)cccc3cc2S(=O)(=O)c2ccc(C)cc2)cc1OC	ELG1 repair inh inconclusive, IL1B secr inh -54
COc1ccccc1CNc1nc(NCc2cccc(OC)c2OC)c2sccc2n1	HT1080 IDH1KD tx inconclusive, IL1B secr inh -90.0, DT40 TDP1 CPT 4.61µM, HT1080-NT tox 20.6µM, DT40 TDP1 no CPT 7.31µM (no result: ELG1 repair inh)
CCc1ccc(-c2cn(-c3nc(C)cc(C)n3)c(=N)o2)cc1	IL1B secr inh -59, DT40 TDP1 CPT inconclusive, DT40 TDP1 no CPT inconclusive
COc1ccc(C(=O)NCc2nnc(SCC(=O)N3CCc4ccccc43)n2CCc2ccccc2)cc1	ELG1 repair inh 15µM, DT40 TDP1 CPT inconclusive, DT40 TDP1 no CPT inconclusive
NC(=O)CSc1cn(CCNC(=O)c2cccs2)c2ccccc12	none
C=CC#CC[N+]1(CC#Cc2ccccc2)CCOCC1	none
Cc1nc(C)c(C(=O)N(c2ccc(F)cc2)C(C(=O)NCC2CCCO2)c2ccccc2)s1 (stereo not given)	DT40 TDP1 no CPT inconclusive
COc1ccc(N(C(=O)c2snc(C(N)=O)c2N)C(C(=O)NCC2CCCO2)c2ccc(C)o2)cc1OC (stereo not given)	DT40 TDP1 CPT inconclusive, DT40 TDP1 no CPT 18µM
O=C(CSc1oc(-c2ccc(F)cc2)nc1S(=O)(=O)c1ccccc1)c1ccc(Cl)cc1	DT40 TDP1 CPT 10.3µM, DT40 TDP1 no CPT 9.2µM (no result: HT1080 IDH1KD tx, ELG1 repair inh, IL1B secr inh, HT1080-NT tox)
O=C(Nc1nc2cc3c(cc2s1)OCO3)C1CC1	DT40 TDP1 CPT 4.1µM, DT40 TDP1 no CPT 3.7µM
CN(Cc1ccon1)C(=O)C1CCC(=O)N(Cc2ccc(Cl)cc2)C1 (stereo not given)	none
CC(=O)NC(Cc1ccccc1F)C(=O)NC1CCN(C(=O)Nc2ccc(C)cc2)CC1 (stereo not given)	none
COc1ccc(NC(=O)c2ccc(NC(=O)CN3CCN(c4ccccc4OC)CC3)cc2)cc1	HT1080 IDH1KD tx inconclusive, DT40 TDP1 CPT inconclusive, HT1080-NT tox inconclusive, DT40 TDP1 no CPT 18.4µM (no result: ELG1 repair inh)
CCCCNc1ccc(C(=O)OCCN(C)C)cc1	DT40 TDP1 CPT 13µM!, DT40 TDP1 no CPT inconclusive
O=C(/C=C/c1ccc2c(c1)OCO2)NCCSCc1cccc(Cl)c1	HT1080 IDH1KD tx inconclusive
OC1CCCN(Cc2ccc3ccc4cccc5ccc2c3c45)C1 (stereo not given)	HT1080 IDH1KD tx inconclusive, IL1B secr inh -68.8, DT40 TDP1 CPT inconclusive, HT1080-NT tox inconclusive, DT40 TDP1 no CPT 20.6µM
CCOc1ccc(NC(=O)Cn2sc3nc(C)cc(C)c3c2=O)cc1	IL1B secr inh -89, DT40 TDP1 CPT 2.1µM, DT40 TDP1 no CPT 2.6µM
O=C(Cn1ncn2c(cc3ccccc32)c1=O)NCc1ccc(F)cc1	DT40 TDP1 CPT 5.8µM, DT40 TDP1 no CPT 4.11µM (no result: HT1080 IDH1KD tx, ELG1 repair inh, IL1B secr inh, HT1080-NT tox)
COc1ccc(CN(CCc2ccccc2)Cc2ccccc2)cc1OC	DT40 TDP1 CPT inconclusive, DT40 TDP1 no CPT inconclusive
O=C(CN1C(=O)c2ccccc2C1=O)N1CCOCC1	none
CCCCn1nnc(NC(=S)NC(=O)c2ccc(-c3cccc(Cl)c3Cl)o2)n1	DT40 TDP1 CPT 10µM, DT40 TDP1 no CPT 23µM
NC(Cc1ccc(Cl)cc1)c1csc(Nc2ccc(-c3ccccc3)nn2)n1 (stereo not given)	IL1B secr inh -50, DT40 TDP1 CPT 6.5µM, HT1080-NT tox inconclusive (no result: ELG1 repair inh)
C(=Nc1cnc2ccccc2c1)c1cccnc1	none (no result: HT1080 IDH1KD tx, ELG1 repair inh, IL1B secr inh, HT1080-NT tox)
COc1ccc(C2CC(c3ccc(OC)c(OC)c3)=NN2C(=O)c2ccccc2)cc1 (stereo not given)	none
O=C(Nc1cccc2c(=O)[nH][nH]c(=O)c12)c1ccc([N+](=O)[O-])cc1	DT40 TDP1 CPT 8.2µM (no result: ELG1 repair inh)
O=C1C2C(C(=O)N1/N=C/c1cc([N+](=O)[O-])c(O)cc1O)C1C=CC2C12CC2 (stereo not given)	none
COc1cc(CNc2ncnc3c2ncn3[C@H]2CN(Cc3ccc(F)cc3)C[C@@H](CO)O2)cc(OC)c1OC	DT40 TDP1 CPT 21µM, DT40 TDP1 no CPT inconclusive (no result: ELG1 repair inh)
OC(CN1CCOCC1)CN(c1ccccc1)c1ccccc1 (stereo not given)	DT40 TDP1 CPT inconclusive, DT40 TDP1 no CPT 12µM
